FLuc modulator: counter-screen for miR-21 project: firefly luciferase inhibitors or activators. Potency, µM (top dose mostly 57.5 µM), without a hit: top-dose activity change, negative = inhibition, most hits filed as inhibitors. purified FLuc, Km substrates, luminescence inhibition. hit rate 6.9% among 360,000. AID 588342;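 also: plate controls were vehicle for no effect and reference inhibitor for full effect; nearly all actives have a fitted effect of over 55% in size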
Target sequence (P08659 whole entry, looked up): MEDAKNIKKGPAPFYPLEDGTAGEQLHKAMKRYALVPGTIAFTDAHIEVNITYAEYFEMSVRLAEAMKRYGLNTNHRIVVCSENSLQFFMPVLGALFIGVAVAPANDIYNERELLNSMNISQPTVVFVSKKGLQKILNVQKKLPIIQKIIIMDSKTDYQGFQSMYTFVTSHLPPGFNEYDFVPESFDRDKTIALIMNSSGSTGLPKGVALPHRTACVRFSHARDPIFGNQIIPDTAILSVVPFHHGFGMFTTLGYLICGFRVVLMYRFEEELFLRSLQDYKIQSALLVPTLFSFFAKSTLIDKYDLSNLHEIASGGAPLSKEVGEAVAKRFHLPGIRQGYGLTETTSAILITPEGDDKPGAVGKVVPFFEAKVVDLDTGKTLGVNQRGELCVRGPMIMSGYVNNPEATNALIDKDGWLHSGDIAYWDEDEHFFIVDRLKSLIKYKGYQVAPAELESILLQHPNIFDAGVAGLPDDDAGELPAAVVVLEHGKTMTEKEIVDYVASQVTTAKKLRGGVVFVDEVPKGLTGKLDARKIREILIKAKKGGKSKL
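Purified P. pyralis luciferase, 10 nM final, with Km-level 10 uM D-luciferin and 10 uM ATP in 50 mM Tris acetate pH 7.5, 10 mM Mg acetate, 0.01% Tween-20, 0.05% BSA; 6-point qHTS titration about 60 µM downward; luminescence read.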
ELG1 genotox: genotoxicity induction in ELG1-luciferase HEK293T cells | AID 504466 | HEK293T ELG1-luciferase reporter, luminescence, 16 h | Potency, µM (series often up to 46 µM), for inactives: at the highest dose activity change, positive = activation, actives largely listed as activators | hit rate 1.3% among 330,000; also: % of control where 0% means no effect; nearly all actives have a fitted effect of over 60% in size
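Luminescence read-out: rising ELG1-luciferase signal, reflecting elevated ELG1 protein under genetic stress, flags genotoxic compounds. Cells were treated for 16 hr at 37 °C before ONE-Glo detection.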
NPC1 prom act: activates the NPC1 promoter | Huh7 NPC1 promoter luciferase reporter, 24 h | Potency, µM (top dose mostly 9.22 µM), inactives show at the highest dose activation, hits mostly activators | hit rate 2.4% among 320,000; also: % of control where 0% means no effect; nearly all actives have a fitted effect of over 60% in size
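Compounds in DMSO were transferred onto Huh7 NPC1-luciferase reporter cells pre-incubated 2 h; after 24 h at 37 °C, Amplite reagent was dispensed and luminescence recorded 10 min later.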
SMN2 splice enh: SMN2 splice variant enhancement | HEK293 SMN2-luciferase splicing reporter, luminescence, 30-36 h | Potency, µM (series often up to 46.1 µM), for inactives: at the highest dose activity change, positive = activation, actives largely listed as activators | hit rate 2.8% among 210,000 | AID 1458; also: % of control where 0% means no effect; nearly all actives have a fitted effect of over 55% in size
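HEK293 cells carry an SMN2 minigene-luciferase reporter in which exon 7 inclusion puts luciferase in frame. Cells were seeded at 2000 cells/well, attached for 10-12 hours, then exposed to compounds for 30-36 hours at 37C before ONE-Glo luminescence.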
ELG1 DNA repair: blocks ELG1-dependent DNA repair in HEK293T cells | HEK293T ELG1-luciferase reporter, luminescence, 16 h; DNA damage induced by 5-fluorouridine | AID 504467 | hit rate 2.3% among 330,000 | Potency, µM (highest dose often 46.1 µM), for the others: top-dose activity change, negative = inhibition, usual class: inhibitors; also: % is scaled to controls: 0 for no effect and ±100 for the full control effect; nearly all actives have a fitted effect of over 55% in size
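Quantitative HTS, concentration-response format. 2,000 cells/well co-treated with 5-fluorouridine and compound, 16 hr in 5% CO2 at 37 °C; ONE-Glo luminescence read after 30 min.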
Rab9 prom act: Rab9 promoter activation | Huh7 Rab9 promoter-luciferase reporter, luminescence, 24 h | Potency, µM (highest dose often 9.22 µM), without a hit: at the top dose activation, negative = inhibition, hits mostly activators | hit rate 2.8% among 320,000 | AID 485297; also: % of control where 0% means no effect; nearly all actives have a fitted effect of over 60% in size
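Rab9 promoter-driven luciferase in stably transfected Huh7 cells; 1500 cells/well rested 2 h, exposed to compound in DMSO for 24 h at 37 °C, 5% CO2. Luminescence read 10 min after adding luciferase reagent at ambient temperature.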
* marks the source's active call; other numbers are inactive results; ? = inconclusive; / = not tested or not shown. Rows were chosen to be rich in hits. Some 9.3% of all compounds tested hit in one or more screens of this group. Calls follow the shape of the dose curve; as a rule, active = well fitted curve in the direction sought with a large enough effect; inconclusive = small, poorly fitted or top-dose-only effect, or another doubt; inactive = no such curve, though single readings can be large; an effect the other way counts as inactive or inconclusive. Potency is read from the fitted curve at half-maximal effect.

SMILES	FLuc modulator	ELG1 genotox	NPC1 prom act	SMN2 splice enh	ELG1 DNA repair	Rab9 prom act
COc1ccc(CCC(=O)Nc2ccc(-c3noc(-c4ccc(OC)c(OC)c4)n3)cc2)cc1	0%	?	?	11µM*	?	?
CCc1nnc(NS(=O)(=O)c2ccc(N/C=C/C(=O)c3ccc(OC)cc3)cc2)s1	21µM*	?	7%	/	0%	-2%
COc1ccc(/C=C2/N=C(c3cccs3)OC2=O)cc1OC(C)C	6.7µM*	-11%	2%	12%	-11%	0%
CN1C(=O)N(C)C2=NNC=NC2(O)C1=O (stereo unspecified)	/	/	/	-74%	/	/
Cc1ccccc1NC(=O)COc1ccc2c(c1)OC(C)(C)CC2=O	24µM*	14%	?	/	?	?
Cc1c(NC(=O)c2cccc(NC(=O)COc3ccccc3C#N)c2)c(=O)n(-c2ccccc2)n1C	1.3µM*	-3%	2.2µM*	/	?	4µM*
CCc1nc(SCC(=O)NNC(=O)C(C)C)c2ccccc2n1	-1%	-2%	-2%	1%	0%	1%
CSc1ccccc1C(=O)Nc1cc2c(cc1C(=O)O)OCCCO2	?	9%	-2%	/	3%	-1%
CCOc1ccc2nc(N3CCCC(C(=O)NCCCOC)C3)sc2c1 (stereo unspecified)	12µM*	/	/	14µM*	/	/
CCOC(=O)CN(C(=O)CSc1nnc2c(n1)[nH]c1c(C)cc(C)cc12)c1ccccc1	1%	-13%	-2%	-5%	16µM*	-1%
CC(C)[C@H](NC(=O)c1ccc(C(C)(C)C)cc1)C(=O)N1CCN(Cc2ccc3c(c2)OCO3)CC1	/	-2%	/	/	16µM*	/
Clc1ccc(-c2cn3nc4c(nc3n2)CCCC4)cc1	0.24µM*	?	0.2µM*	1.8µM*	?	0.32µM*
O=C1CC(c2ccccc2)n2nc(NC(=O)c3ccccn3)nc2N1 (stereo unspecified)	10%	2%	-5%	11%	-18%	1%
O=C1N(c2ccccc2)C[C@@H]2C[C@@H](c3cccs3)N3CCC[C@@]123	-5%	-7%	-23%	22µM*	?	-32%
Clc1cccc2sc(N3CCCCC3)nc12	24µM*	23µM*	29%	?	?	?
CC1CC1C(=O)Nc1ccc(-c2ccccc2)cc1 (stereo unspecified)	9.5µM*	?	3.2µM*	13µM*	?	2.5µM*
Cc1ccc(NC(=O)Nc2nnc(SCC(=O)N3CCC(C)CC3)s2)cc1	19µM*	/	/	/	/	/
COc1cc(NC(=O)C(C)C)ccc1NC(=O)c1cc2ccccc2o1	7.6µM*	?	2.2µM*	/	?	3.2µM*
COCCCn1c(C(=O)NCCN2CCOCC2)cc2c(=O)n3ccccc3nc21	2.7µM*	10%	-4%	/	8%	-2%
O=C(O)Cn1c(=O)c2c(c3ccccc31)CCC2	-3%	2%	-1%	/	0%	-2%
O=c1c2c([N+](=O)[O-])cc([N+](=O)[O-])cc2sn1-c1ccc(Br)cc1	21µM*	-1%	-5%	-4%	10%	-1%
Fc1cccc(Cl)c1-c1nnc2ccc(C(F)(F)F)cn12	0%	1%	0%	/	-1%	2%
CC(=O)c1ccc(OCc2cc(C(=O)N3CC[C@@H]4CCCC[C@H]4C3)no2)cc1	9.5µM*	?	2.5µM*	/	?	2µM*
CC(=O)c1cc(CN2CCN(CCc3ccccc3)C(CCO)C2)cs1 (stereo unspecified)	1%	-4%	0%	/	?	0%
CN(C)/C=C(\C#N)S(=O)(=O)C(C)(C)C	-1%	0%	2%	10%	5%	4%
CCn1cc(C(=O)NCc2cccnc2)c2cc(OC)c(OC)cc2c1=O	1%	-3%	-7%	6%	-3%	-3%
O=C(N/N=C/c1cn(-c2ccccc2)nc1-c1cccs1)c1ccccc1F	21µM*	-8%	1%	14%	?	5%

Screening data from PubChem BioAssay.
